This is part of a sample that, as a whole, favours compounds with a hit. Of some 83,000 tested, about 20% had one in any assay.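 How to read the values: 0–100, growth inhibition (40 = 60% inhibited); 0, no net growth; -100 to 0, cell death (-40 = 40% of starting cells died; -100 = all dead).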 A number with no mark means an inactive call. Active and inactive are the calls of the source. The calls were made as follows: active = growth percent below 10; inactive = the rest.
test system: HL-60(TB) leukemia; assay: NCI-60 one-dose screen, 48 h (100 = growth as untreated, 0 = no growth, -100 = all killed); settings: 10 µM unless noted

Question: Which growth does the source give for `O=C(Cn1cc(CSc2nc3ccccc3o2)nn1)Nc1ccc(F)cc1F` here?
Answer: 102%

Question: With `Cn1cc(-c2ccc(-c3cn(C)c4ccc(Cl)cc34)[nH]2)c2cc(Cl)ccc21` as the compound, how does the growth read?
Answer: -37.8% (active)

Question: With `CN(C)c1ccc(NC(=O)c2ccc(/C=C/C(=O)c3ncc[nH]3)cc2)cc1` as the compound, how does the growth read?
Answer: 17.5%

Question: How did the growth turn out when `O=C1/C(=C/c2ccc(F)cc2)CN(Cc2cn(CCNc3ccnc4cc(Cl)ccc34)nn2)C/C1=C\c1ccc(F)cc1` was run?
Answer: -27.6% (active)

Question: Which growth does the source give for `NC(=O)SCC(=O)NNc1ccccc1` here?
Answer: 101%

Question: Which growth does the source give for `C(=N\Nc1ncnc2sc3c(c12)CCNC3)/c1cccc2ccccc12` here?
Answer: 99.1%

Question: With `CCN(CCCNC(=O)Cc1cc(=O)oc2cc(N(C)C)ccc12)CCNc1ccnc2cc(Cl)ccc12` as the compound, how does the growth read?
Answer: 76.6%

Question: With `Oc1ccc(C(c2ccc(O)cc2)c2ccc(Cl)cn2)cc1` as the compound, how does the growth read?
Answer: 101%

Question: How did the growth turn out when `C#CCOc1nc(C)cc(C)c1C#N` was run?
Answer: 89.5%

Question: With `CC(C)(C)n1cc(-c2ccnc(NCCCNS(=O)(=O)c3ccc(C(F)(F)F)cc3)c2)c(-c2cccc(F)c2)n1` as the compound, how does the growth read?
Answer: 94.6%

Question: For `O=C(CCl)N1c2ccccc2Sc2ccc3ccccc3c21`, which growth is on record?
Answer: -44.1% (active)

Question: `C=C(C)C1CCC2(C)OC2C1` (stereo not given) was tested. Which growth did it give?
Answer: 95.6%

Question: How did the growth turn out when `C=C(C)c1ccc(/C=N/NC(N)=S)cc1` was run?
Answer: 147%

Question: `CN(CCCNC(=O)Cc1ccc2ccc3cccc4ccc1c2c34)CCCNc1cc(-c2ccc3ccccc3c2)nc2ccccc12` was tested. Which growth did it give?
Answer: -60.1% (active)

Question: For `CCCc1n(Cc2ccc3ccccc3c2)c2ccccc2[n+]1Cc1ccc2ccccc2c1`, which growth is on record?
Answer: -64.2% (active)

Question: `CNC1(C#N)CCN(Cc2ccccc2)CC1` was tested. Which growth did it give?
Answer: 168%

Question: Which growth does the source give for `O=C1CCNC1` here?
Answer: 103%

Question: `Cc1ccc(-c2nc(-c3cn(C)c4ncccc34)cs2)cc1` was tested. Which growth did it give?
Answer: 16.2% [100 µM]

Question: With `COc1cc2c(c(OC)c1OC)C(=O)CC(c1cccc(C(=O)Nc3ccccc3Br)c1)O2` (stereo not given) as the compound, how does the growth read?
Answer: 76.5%

Question: For `CC1(C)N=C(N)N=C(N)N1c1cccc(Br)c1`, which growth is on record?
Answer: 33.9%

Question: Which growth does the source give for `CC(C)(C)c1ccc(OCCCCCCCN2CCNCC2)cc1` here?
Answer: -40.7% (active)

Question: For `CC(=O)Oc1c(C)c(OC(C)=O)c2c(c1C(C)=O)OC1CC(=O)C(C(C)=O)=C(O)C21C` (stereo not given), which growth is on record?
Answer: 79.4%

Question: `O=C(CCCCC(=O)Nc1ccc2c(c1)/C(=C/c1ccc[nH]1)C(=O)N2)NO` was tested. Which growth did it give?
Answer: 107%

Question: For `C(=N\Nc1ncc(-c2cc3cc4c(cc3o2)OCO4)s1)/c1c[nH]c2ccccc12`, which growth is on record?
Answer: 2.27% (active)

Question: Which growth does the source give for `Nc1ccc(S(=O)(=O)c2ccc(NO)cc2)cc1` here?
Answer: 107%

Question: With `N#Cc1c(NC(=O)NCc2ccccc2)sc2c1CCCCC2` as the compound, how does the growth read?
Answer: -8.46% (active)

Question: With `Cc1cccc(NC(=O)N/C(N)=N/c2nc3ccccc3s2)c1` as the compound, how does the growth read?
Answer: 5.69% (active)

Question: With `C=COCCCCCCCCCCCCCCCCCC` as the compound, how does the growth read?
Answer: 73.8%

Question: How did the growth turn out when `COc1ccc(-c2cc(-c3ccc(Cl)cc3)nc(NCCCCNc3ccnc4cc(Cl)ccc34)n2)cc1` was run?
Answer: 16.7%

Question: For `CCCCCCOc1ccc(/C=C/C(=O)c2ccc(B(O)O)cc2)cc1`, which growth is on record?
Answer: 18.5%

Question: How did the growth turn out when `O=C(O)C(Cc1ccccc1)N1C(=O)/C(=C/C(Cl)=C/c2ccc([N+](=O)[O-])cc2)SC1=S` (stereo not given) was run?
Answer: -8.33% (active)

Question: For `Cn1cc(-c2nc(-c3cn(C)c4ncccc34)cs2)c2ccccc21`, which growth is on record?
Answer: 28.4%

Question: How did the growth turn out when `COC(=O)/C=C1/SC(=Nc2ccc(C(F)(F)F)cc2)N(CCc2c[nH]c3ccc(O)cc23)C1=O` was run?
Answer: -33.1% (active)

Question: `CCOC(=O)/C(=C/c1ccccc1)C(=O)c1ccccc1` was tested. Which growth did it give?
Answer: 34.5%

Question: With `CCCc1cc2c(=O)c(C(=O)OC)c[nH]c2cc1N(CC)CC` as the compound, how does the growth read?
Answer: 91.6%

Question: For `CC(C)=C1CCC(C)C/C1=N\N=C(N)N` (stereo not given), which growth is on record?
Answer: 104%

Question: How did the growth turn out when `COc1ccc(Cn2cc3c(c2-c2cc(OC)c(OC)c(OC)c2)CCc2cnoc2-3)cc1` was run?
Answer: 0.149% (active)

Question: With `COc1ccc(-c2[nH]c(=S)n(C(CC3(C)NCC(=O)N3n3c(-c4ccccc4)cc(C)nc3=S)c3ccc(OC)cc3)c(=O)c2Br)cc1` (stereo not given) as the compound, how does the growth read?
Answer: 59.6%

Question: `CC1=NN(c2cccc(Cl)c2)C(=O)/C1=C\c1cn(-c2nc(N3CCOCC3)nc(N3CCOCC3)n2)c2ccccc12` was tested. Which growth did it give?
Answer: 99.1%

Question: With `CNC(=O)c1cc(COc2nnc(Nc3ccc(Cl)cc3)c3ccoc23)ccn1` as the compound, how does the growth read?
Answer: 120%

Source: PubChem BioAssay (NCI)
